# From PubChem BioAssay (EPA / NIEHS)
# Results filed as inconclusive are left out. Calls of active or inactive are those of the source. The calls were made as follows, unless noted: active = hit-call score of the fitted dose curve at least 0.9, where 1 is the maximum; inactive = score below 0.9.
# Assays:
# [1] = ATG_Hpa5_TRANS: Attagene TRANS-FACTORIAL HepG2 Assay for human GAL4-Hpa5 Hepatocyte Transcription Factor Basal Promoter (AID 2282975; active = hit-call score of the fitted dose curve at least 0.9, where 1 is the maximum;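 also: hits are increases in reporter mRNA over DMSO baseline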); details: HepG2 Attagene GAL4-Hpa5 transcription reporter
# How it was run: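 Gain-of-signal versus DMSO is fitted for reporter mRNA quantified by RT-PCR and capillary electrophoresis after 24 h exposure. This endpoint is an internal background marker in transiently transfected HepG2 cells carrying GAL4-UAS reporter units.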
# [2] = target: Estrogen-related receptor gamma (Homo sapiens) (UniProt P62508); experiment: ATG_ERRg_TRANS: Attagene TRANS-FACTORIAL HepG2 Assay for human Estrogen-Related Receptor gamma (ERRg) (AID 2282977; active = hit-call score of the fitted dose curve at least 0.9, where 1 is the maximum;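 also: hits increase reporter signal over DMSO so potencies reflect activators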); details: HepG2 Attagene TRANS reporter, ERRg transactivation
# Sequence of Estrogen-related receptor gamma (Homo sapiens) (P62508 whole entry, looked up, the tested form may be a part): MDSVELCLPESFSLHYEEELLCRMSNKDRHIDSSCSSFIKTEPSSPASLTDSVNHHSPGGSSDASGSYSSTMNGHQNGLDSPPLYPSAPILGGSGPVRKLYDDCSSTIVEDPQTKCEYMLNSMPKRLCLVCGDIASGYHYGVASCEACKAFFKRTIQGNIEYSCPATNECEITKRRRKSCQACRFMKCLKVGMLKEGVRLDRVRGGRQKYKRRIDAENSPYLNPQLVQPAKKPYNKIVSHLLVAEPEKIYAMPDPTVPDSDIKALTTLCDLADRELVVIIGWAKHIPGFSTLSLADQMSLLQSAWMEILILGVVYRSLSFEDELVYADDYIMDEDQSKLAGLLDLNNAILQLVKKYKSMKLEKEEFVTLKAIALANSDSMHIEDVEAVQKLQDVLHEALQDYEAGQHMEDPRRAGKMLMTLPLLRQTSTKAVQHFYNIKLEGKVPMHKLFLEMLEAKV
# How it was run: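 Exogenous NR-Gal4 chimera activity was assessed in HepG2 cells bearing transfected GAL4-UAS reporters. After 24 h dosing, total RNA underwent RT-PCR, fluorescent primer extension and HpaI digestion before capillary electrophoresis, with gain of signal scored against DMSO.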
# [3] = target: Glucocorticoid receptor (Homo sapiens) (UniProt P04150); experiment: ATG_GR_TRANS: Attagene TRANS-FACTORIAL HepG2 Assay for human Glucocorticoid Receptor (GR) (AID 2282978; active = hit-call score of the fitted dose curve at least 0.9, where 1 is the maximum;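 also: activators score as hits since higher reporter transcript over DMSO is fitted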); details: HepG2 Attagene TRANS GR reporter, mRNA transcription
# Sequence of Glucocorticoid receptor (Homo sapiens) (P04150 whole entry, looked up, the tested form may be a part): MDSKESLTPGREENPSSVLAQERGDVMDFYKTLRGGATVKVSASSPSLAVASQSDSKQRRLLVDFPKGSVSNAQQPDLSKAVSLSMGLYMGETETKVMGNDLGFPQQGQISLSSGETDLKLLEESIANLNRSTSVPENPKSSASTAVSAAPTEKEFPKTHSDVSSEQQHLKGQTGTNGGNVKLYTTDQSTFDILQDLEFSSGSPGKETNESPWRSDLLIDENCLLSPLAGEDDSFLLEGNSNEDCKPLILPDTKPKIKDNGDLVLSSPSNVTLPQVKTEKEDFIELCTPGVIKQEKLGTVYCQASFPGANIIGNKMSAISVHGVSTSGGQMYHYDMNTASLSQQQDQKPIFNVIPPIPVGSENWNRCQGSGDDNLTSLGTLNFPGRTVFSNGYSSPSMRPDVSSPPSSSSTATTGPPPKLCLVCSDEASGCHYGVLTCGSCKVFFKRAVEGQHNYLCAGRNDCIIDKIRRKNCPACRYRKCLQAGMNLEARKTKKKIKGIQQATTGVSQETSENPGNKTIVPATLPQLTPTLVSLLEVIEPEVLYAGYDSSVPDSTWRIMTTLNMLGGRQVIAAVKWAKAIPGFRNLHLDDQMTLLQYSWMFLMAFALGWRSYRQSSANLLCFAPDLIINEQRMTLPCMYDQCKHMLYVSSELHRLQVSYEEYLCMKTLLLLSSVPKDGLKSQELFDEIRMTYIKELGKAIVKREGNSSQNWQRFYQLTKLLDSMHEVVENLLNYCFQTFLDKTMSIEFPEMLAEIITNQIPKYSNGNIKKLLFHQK
# How it was run: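 HepG2 cells transiently transfected with GAL4-UAS reporter units and exogenous GR-Gal4 chimera, dosed 24 h. Reporter mRNA by RT-PCR, FAM labeling, HpaI digest and capillary electrophoresis; gain-of-signal fit versus DMSO.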
# [4] = target: Oxysterols receptor LXR-beta (Homo sapiens) (UniProt P55055); experiment: ATG_LXRb_TRANS: Attagene TRANS-FACTORIAL HepG2 Assay for human Liver X Receptor beta (LXRb) (AID 2282981; active = hit-call score of the fitted dose curve at least 0.9, where 1 is the maximum); details: HepG2 Attagene TRANS GAL4-LXRb reporter, mRNA
# Sequence of Oxysterols receptor LXR-beta (Homo sapiens) (P55055 whole entry, looked up, the tested form may be a part): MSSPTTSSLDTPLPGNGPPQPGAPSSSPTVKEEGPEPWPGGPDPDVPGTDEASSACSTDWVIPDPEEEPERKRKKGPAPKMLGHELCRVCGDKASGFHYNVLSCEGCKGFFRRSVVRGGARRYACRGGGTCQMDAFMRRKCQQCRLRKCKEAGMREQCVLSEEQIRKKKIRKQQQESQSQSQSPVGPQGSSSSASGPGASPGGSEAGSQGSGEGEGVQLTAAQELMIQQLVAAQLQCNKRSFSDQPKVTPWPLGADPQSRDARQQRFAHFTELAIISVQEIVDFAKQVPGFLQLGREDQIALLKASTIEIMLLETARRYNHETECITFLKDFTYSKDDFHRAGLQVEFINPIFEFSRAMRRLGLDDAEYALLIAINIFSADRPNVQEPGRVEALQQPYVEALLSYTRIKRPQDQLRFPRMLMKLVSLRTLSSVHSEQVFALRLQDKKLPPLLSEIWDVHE
# How it was run: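 Readout: fluorescent reporter mRNA fragments resolved by capillary electrophoresis after RT-PCR. System: transiently transfected human HepG2, exogenous LXRb-Gal4 chimera driving GAL4-UAS reporter, 24 h dosing. Activity fitted upward against DMSO baseline.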
# [5] = target: Hepatocyte nuclear factor 4-alpha (Homo sapiens) (UniProt P41235); experiment: ATG_HNF4a_TRANS: Attagene TRANS-FACTORIAL HepG2 Assay for human Hepatocyte Nuclear Factor 4 alpha (HNF4a) (AID 2282982; active = hit-call score of the fitted dose curve at least 0.9, where 1 is the maximum); details: HepG2 HNF4a transactivation reporter, mRNA readout
# How it was run: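 Transient MRTU transfection of HepG2, 24 h dosing. Readout: reporter mRNA via RT-PCR + capillary electrophoresis, fluorescence; activity fit upward relative to DMSO control.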
# [6] = ATG_M_06_TRANS: Attagene TRANS-FACTORIAL HepG2 Assay for M06 Transcription Factor (Internal Marker) (AID 2282983; active = hit-call score of the fitted dose curve at least 0.9, where 1 is the maximum;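 also: reporter transcript level by RT-PCR then capillary electrophoresis fluorescence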); details: HepG2 Attagene TRANS M06 internal marker reporter
# How it was run: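 mRNA levels of a reporter transcript, quantified as FAM fluorescence on capillary electrophoresis, served as readout. HepG2 cells expressing exogenous GAL4-chimera reporter constructs were exposed for 24 h. Gain of signal over DMSO was evaluated.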
# [7] = ATG_M_32_TRANS: Attagene TRANS-FACTORIAL HepG2 Assay for M32 Transcription Factor (Internal Marker) (AID 2282984; active = hit-call score of the fitted dose curve at least 0.9, where 1 is the maximum); details: HepG2 Attagene TRANS M32 internal marker reporter
# How it was run: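 Read-out: fluorescent reporter cDNA fragments resolved by capillary electrophoresis after RT-PCR of total RNA. Transfected HepG2 cells were exposed to chemical for 24 h. Activity scored in the positive direction relative to DMSO.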
# [8] = target: Nuclear receptor subfamily 4 group A member 2 (Homo sapiens) (UniProt P43354); experiment: ATG_NURR1_TRANS: Attagene TRANS-FACTORIAL HepG2 Assay for human Nuclear Receptor Related Protein 1 (NURR1) (AID 2282985; active = hit-call score of the fitted dose curve at least 0.9, where 1 is the maximum); details: HepG2 Attagene TRANS reporter, mRNA readout
# Sequence of Nuclear receptor subfamily 4 group A member 2 (Homo sapiens) (P43354 whole entry, looked up, the tested form may be a part): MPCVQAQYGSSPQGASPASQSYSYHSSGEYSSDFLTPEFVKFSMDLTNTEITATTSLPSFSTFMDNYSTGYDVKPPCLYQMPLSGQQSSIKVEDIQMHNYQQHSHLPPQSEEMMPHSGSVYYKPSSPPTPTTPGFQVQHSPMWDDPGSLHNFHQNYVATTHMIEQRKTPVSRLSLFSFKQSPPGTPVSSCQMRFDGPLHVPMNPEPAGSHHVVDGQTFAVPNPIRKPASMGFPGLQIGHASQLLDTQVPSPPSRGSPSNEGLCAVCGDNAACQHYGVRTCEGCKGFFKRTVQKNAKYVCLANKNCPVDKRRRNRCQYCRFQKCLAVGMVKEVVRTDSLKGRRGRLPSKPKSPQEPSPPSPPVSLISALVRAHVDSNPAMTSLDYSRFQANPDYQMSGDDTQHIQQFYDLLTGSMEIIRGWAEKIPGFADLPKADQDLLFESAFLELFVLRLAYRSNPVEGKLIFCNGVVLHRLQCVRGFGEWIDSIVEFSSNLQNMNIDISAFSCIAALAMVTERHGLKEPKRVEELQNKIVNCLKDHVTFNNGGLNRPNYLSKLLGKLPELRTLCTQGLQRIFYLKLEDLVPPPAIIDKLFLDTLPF
# How it was run: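 Read-out: reporter mRNA induction by RT-PCR plus capillary electrophoresis with fluorescence detection, after 24 h dosing of transfected HepG2 cells. Exogenous NR-Gal4 chimera activity drives GAL4-UAS reporter; activity fitted upward versus DMSO.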
# [9] = target: Transcriptional activator Myb (Homo sapiens) (UniProt P10242); experiment: ATG_Myb_CIS: Attagene CIS-FACTORIAL HepG2 Assay for human Myeloblastosis (Myb) Proto-Oncogene Transcription Factor (AID 2282986); details: HepG2 Attagene CIS-FACTORIAL Myb reporter transcription; actives raise or lower the signal
# Sequence of Transcriptional activator Myb (Homo sapiens) (P10242 whole entry, looked up): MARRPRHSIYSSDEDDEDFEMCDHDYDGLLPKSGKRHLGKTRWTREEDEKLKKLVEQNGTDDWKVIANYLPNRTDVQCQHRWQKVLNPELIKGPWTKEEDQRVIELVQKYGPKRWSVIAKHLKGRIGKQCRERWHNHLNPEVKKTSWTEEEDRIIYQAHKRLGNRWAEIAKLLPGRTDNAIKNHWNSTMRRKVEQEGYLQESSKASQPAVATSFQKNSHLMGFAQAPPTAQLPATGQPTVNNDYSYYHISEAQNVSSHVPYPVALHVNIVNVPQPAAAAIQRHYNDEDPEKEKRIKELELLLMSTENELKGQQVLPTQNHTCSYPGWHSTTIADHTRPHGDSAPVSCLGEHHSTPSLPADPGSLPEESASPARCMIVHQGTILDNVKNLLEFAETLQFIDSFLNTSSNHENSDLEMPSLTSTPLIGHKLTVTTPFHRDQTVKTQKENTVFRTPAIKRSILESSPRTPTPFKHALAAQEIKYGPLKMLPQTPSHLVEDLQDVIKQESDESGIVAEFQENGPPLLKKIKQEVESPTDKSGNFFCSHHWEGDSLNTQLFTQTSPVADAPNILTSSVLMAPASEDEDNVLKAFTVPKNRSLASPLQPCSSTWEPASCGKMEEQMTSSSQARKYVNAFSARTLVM
# How it was run: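 Transiently transfected HepG2 cells carrying a multiplexed cis-promoter reporter set report endogenous Myb activity after 24 h compound exposure. Reporter mRNA is read by RT-PCR with capillary electrophoresis of fluorescent products, fitted bidirectionally against DMSO.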
# [10] = target: Nuclear respiratory factor 1 (Homo sapiens) (UniProt Q16656); experiment: ATG_NRF1_CIS: Attagene CIS-FACTORIAL HepG2 Assay for human Nuclear Respiratory Factor 1 (NRF1) Orphan Gene (AID 2282987); details: HepG2 NRF1 cis-element reporter, Attagene multiplex; actives raise or lower the signal
# Sequence of Nuclear respiratory factor 1 (Homo sapiens) (Q16656 whole entry, looked up): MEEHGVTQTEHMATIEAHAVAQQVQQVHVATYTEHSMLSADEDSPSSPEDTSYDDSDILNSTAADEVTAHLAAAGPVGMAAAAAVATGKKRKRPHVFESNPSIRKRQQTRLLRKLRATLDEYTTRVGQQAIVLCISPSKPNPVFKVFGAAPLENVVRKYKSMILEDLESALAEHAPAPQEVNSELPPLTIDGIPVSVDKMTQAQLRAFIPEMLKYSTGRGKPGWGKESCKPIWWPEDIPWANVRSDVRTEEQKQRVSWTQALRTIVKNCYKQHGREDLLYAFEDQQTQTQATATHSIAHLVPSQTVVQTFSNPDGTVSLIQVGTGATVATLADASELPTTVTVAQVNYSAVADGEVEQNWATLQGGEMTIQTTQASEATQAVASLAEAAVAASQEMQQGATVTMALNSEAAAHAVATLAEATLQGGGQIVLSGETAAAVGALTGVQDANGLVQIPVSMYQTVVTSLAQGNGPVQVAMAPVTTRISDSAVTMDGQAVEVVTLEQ
# How it was run: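 HepG2 cells transiently transfected with multiple cis-regulated reporter units, exposed 24 h. Reporter mRNAs measured by RT-PCR, fluorescent labelling, HpaI digestion and capillary electrophoresis; bidirectional fitting against DMSO.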
# [11] = ATG_NFI_CIS: Attagene CIS-FACTORIAL HepG2 Assay for human Nuclear Factor I (NFI) (AID 2282989); details: HepG2 cis-regulatory reporter, NFI response element transcription; actives raise or lower the signal
# How it was run: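 Reporter transcription driven by endogenous transcription factors in HepG2 cells; 24 h treatment. Quantitation by labelled RT-PCR fragments on capillary electrophoresis, gain- or loss-of-signal relative to DMSO.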
# [12] = ATG_NF_kB_CIS: Attagene CIS-FACTORIAL HepG2 Assay for human Nuclear Factor Kappa B (NF-kB) (AID 2282991); details: HepG2 Attagene cis-factorial NF-kB reporter mRNA; actives raise or lower the signal
# How it was run: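 HepG2 cells transfected with cis-promoter-driven reporter units, so endogenous transcription factor activity is measured. Reporter mRNA quantified 24 h after dosing by RT-PCR and capillary electrophoresis, with bidirectional fitting against DMSO.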
# [13] = ATG_NRF2_ARE_CIS: Attagene CIS-FACTORIAL HepG2 Assay for human Nuclear Factor Erythroid 2 Related Factor 2 (NFR2) response to Antioxidant Response Elements (ARE) (AID 2282992); details: HepG2 Attagene ARE/NRF2 reporter, transcription factor activity; actives raise or lower the signal;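 as to AC50: reporter mRNA level measured by RT-PCR and capillary electrophoresis fluorescence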
# How it was run: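 Readout: reporter mRNA quantified by RT-PCR plus FAM-labelled primer extension, HpaI digestion and capillary electrophoresis, 24 h after dosing transfected HepG2 cells. Gain or loss of signal is fitted bidirectionally against DMSO baseline.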
# [14] = ATG_Oct_MLP_CIS: Attagene CIS-FACTORIAL HepG2 Assay for human Octamer-Binding Transcription Factor (Oct) (AID 2282993); details: HepG2 Attagene cis-factorial Oct reporter, mRNA; actives raise or lower the signal
# How it was run: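 Transfected HepG2 cells, 24 h treatment. Reporter mRNA quantified by RT-PCR–capillary electrophoresis; bidirectional fitting against DMSO.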
# [15] = target: Cellular tumor antigen p53 (Homo sapiens) (UniProt P04637); experiment: ATG_p53_CIS: Attagene CIS-FACTORIAL HepG2 Assay for human p53 Transcription Factor (AID 2282994); details: HepG2 p53 cis-element reporter, Attagene mRNA; actives raise or lower the signal
# Sequence of Cellular tumor antigen p53 (Homo sapiens) (P04637 whole entry, looked up): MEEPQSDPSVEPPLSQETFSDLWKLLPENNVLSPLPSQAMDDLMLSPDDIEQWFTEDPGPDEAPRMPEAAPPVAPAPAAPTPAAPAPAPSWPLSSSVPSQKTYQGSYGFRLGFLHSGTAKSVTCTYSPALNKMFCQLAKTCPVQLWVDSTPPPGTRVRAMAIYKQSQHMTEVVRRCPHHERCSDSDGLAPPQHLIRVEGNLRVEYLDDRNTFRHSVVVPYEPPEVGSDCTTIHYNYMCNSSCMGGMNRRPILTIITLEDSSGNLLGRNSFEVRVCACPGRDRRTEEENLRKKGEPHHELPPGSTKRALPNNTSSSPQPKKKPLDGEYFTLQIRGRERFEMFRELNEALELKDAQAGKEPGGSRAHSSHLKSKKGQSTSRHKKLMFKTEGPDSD
# How it was run: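 Read-out: reporter mRNA by RT-PCR plus capillary electrophoresis with fluorescence detection. Human HepG2 liver cells carried transfected multi-reporter cis-element constructs, dosed 24 h. Gain or loss of signal fitted bidirectionally against DMSO control.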
# [16] = BSK_3C_TissueFactor: BioMAP Diversity Plus: 3C Assay for Tissue Factor Biomarker Activity (AID 2282997); details: BioMAP 3C HUVEC, tissue factor biomarker readout; actives raise or lower the signal
# How it was run: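 Tissue Factor measured by ELISA, 24 h after treatment of primary HUVEC in the BioMAP 3C setting.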
# [17] = target: Myc proto-oncogene protein (Homo sapiens) (UniProt P01106); experiment: ATG_Myc_CIS: Attagene CIS-FACTORIAL HepG2 Assay for human Myelocytomatosis (Myc) Proto-Oncogene Transcription Factor (AID 2282990); details: HepG2, Attagene cis-reporter transcription factor activity; actives raise or lower the signal
# Sequence of Myc proto-oncogene protein (Homo sapiens) (P01106 whole entry, looked up): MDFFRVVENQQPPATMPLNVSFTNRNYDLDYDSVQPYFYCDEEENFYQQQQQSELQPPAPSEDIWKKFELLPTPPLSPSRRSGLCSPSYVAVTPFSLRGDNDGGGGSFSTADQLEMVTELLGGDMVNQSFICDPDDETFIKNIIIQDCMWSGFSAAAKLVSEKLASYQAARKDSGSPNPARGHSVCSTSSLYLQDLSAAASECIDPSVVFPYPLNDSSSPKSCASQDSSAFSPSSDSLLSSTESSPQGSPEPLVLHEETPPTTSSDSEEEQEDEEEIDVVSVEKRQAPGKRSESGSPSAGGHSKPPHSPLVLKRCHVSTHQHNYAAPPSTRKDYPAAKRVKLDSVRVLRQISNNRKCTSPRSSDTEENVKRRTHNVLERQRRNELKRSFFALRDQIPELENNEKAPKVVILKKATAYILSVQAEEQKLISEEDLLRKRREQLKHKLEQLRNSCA
# How it was run: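 Transiently transfected HepG2 cells bearing cis-promoter reporter units for endogenous transcription factors; 24 h exposure. Reporter mRNA measured by RT-PCR, 6-FAM primer extension, HpaI cut and capillary electrophoresis; bidirectional fit relative to DMSO.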
# [18] = target: Oxysterols receptor LXR-alpha (Homo sapiens) (UniProt Q13133); experiment: ATG_LXRa_TRANS: Attagene TRANS-FACTORIAL HepG2 Assay for human Liver X Receptor alpha (LXRa) (AID 2282980; active = hit-call score of the fitted dose curve at least 0.9, where 1 is the maximum); details: HepG2 Attagene TRANS reporter, LXRa transactivation
# Sequence of Oxysterols receptor LXR-alpha (Homo sapiens) (Q13133 whole entry, looked up, the tested form may be a part): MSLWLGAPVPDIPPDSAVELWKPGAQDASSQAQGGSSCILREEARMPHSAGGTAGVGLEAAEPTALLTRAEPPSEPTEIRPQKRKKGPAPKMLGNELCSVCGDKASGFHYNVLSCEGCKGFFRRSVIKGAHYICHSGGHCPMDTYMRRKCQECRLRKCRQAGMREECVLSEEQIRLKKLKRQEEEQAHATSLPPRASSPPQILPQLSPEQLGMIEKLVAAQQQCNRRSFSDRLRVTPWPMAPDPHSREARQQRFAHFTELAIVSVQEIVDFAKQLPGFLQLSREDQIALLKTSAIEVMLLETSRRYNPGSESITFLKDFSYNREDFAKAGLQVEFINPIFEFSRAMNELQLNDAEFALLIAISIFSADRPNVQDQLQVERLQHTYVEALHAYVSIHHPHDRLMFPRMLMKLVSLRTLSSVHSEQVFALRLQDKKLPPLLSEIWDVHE
# How it was run: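 HepG2 cells transiently transfected with GAL4-UAS reporter units for chimeric NR-Gal4 proteins, exposed to chemicals for 24 h. Reporter mRNA quantified by RT-PCR and capillary electrophoresis; gain of signal fitted relative to DMSO.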
# [19] = ATG_GAL4_TRANS: Attagene TRANS-FACTORIAL HepG2 Assay for GAL4 (Internal Marker) (AID 2282976; active = hit-call score of the fitted dose curve at least 0.9, where 1 is the maximum); details: HepG2 Attagene TRANS GAL4 internal marker reporter
# How it was run: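 Background-control readout: GAL4-UAS reporter transcript in transiently transfected HepG2 cells after 24 h compound exposure. Measured by RT-PCR, 6-FAM primer extension, HpaI digest and capillary electrophoresis; gain-of-signal fit versus DMSO.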
compound,measurement,setting,value
O=C(Nc1ccccc1-c1ccc(Cl)cc1)c1cccnc1Cl,outcome,[1],inactive
same,outcome,[2],inactive
same,outcome,[3],inactive
same,outcome,[4],inactive
same,outcome,[5],inactive
same,outcome,[6],inactive
same,outcome,[7],inactive
same,outcome,[8],inactive
same,outcome,[9],inactive
same,outcome,[10],inactive
same,outcome,[11],inactive
same,outcome,[12],inactive
same,AC50,[13],8.77 µM (active)
same,AC50,[14],7.03 µM (active)
same,outcome,[15],inactive
same,outcome,[16],inactive
COC(=O)N(C(=O)N1CO[C@@]2(C(=O)OC)Cc3cc(Cl)ccc3C2=N1)c1ccc(OC(F)(F)F)cc1,outcome,[2],inactive
same,outcome,[3],inactive
same,outcome,[4],inactive
same,outcome,[5],inactive
same,outcome,[7],inactive
same,outcome,[8],inactive
same,outcome,[9],inactive
same,outcome,[10],inactive
same,outcome,[11],inactive
same,AC50,[13],4.35 µM (active)
same,AC50,[14],1.71 µM (active)
same,outcome,[15],inactive
same,outcome,[16],inactive
Nc1c(Cl)c(F)nc(OCC(=O)O)c1Cl,outcome,[2],inactive
same,outcome,[3],inactive
same,outcome,[4],inactive
same,outcome,[6],inactive
same,outcome,[8],inactive
same,outcome,[9],inactive
same,outcome,[10],inactive
same,outcome,[11],inactive
same,outcome,[17],inactive
same,outcome,[12],inactive
same,outcome,[13],inactive
same,outcome,[14],inactive
same,outcome,[15],inactive
same,outcome,[16],inactive
CC1(C)CON(Cc2ccccc2Cl)C1=O,outcome,[1],inactive
same,outcome,[18],inactive
same,outcome,[4],inactive
same,outcome,[5],inactive
same,outcome,[7],inactive
same,outcome,[9],inactive
same,outcome,[10],inactive
same,outcome,[11],inactive
same,outcome,[12],inactive
same,AC50,[13],44.1 µM (active)
same,outcome,[14],inactive
same,outcome,[15],inactive
same,outcome,[16],inactive
CSC(=O)c1c(C(F)F)nc(C(F)(F)F)c(C(=O)SC)c1CC(C)C,outcome,[19],inactive
same,outcome,[3],inactive
same,outcome,[5],inactive
same,outcome,[6],inactive
same,outcome,[7],inactive
same,AC50,[8],13.5 µM (active)
same,outcome,[9],inactive
same,outcome,[10],inactive
same,outcome,[11],inactive
same,outcome,[17],inactive
same,outcome,[13],inactive
same,outcome,[14],inactive
same,outcome,[15],inactive
same,outcome,[16],inactive
COc1ccc(-c2ccccc2)cc1NNC(=O)OC(C)C,outcome,[2],inactive
same,outcome,[3],inactive
same,outcome,[4],inactive
same,outcome,[6],inactive
same,outcome,[8],inactive
same,outcome,[9],inactive
same,outcome,[10],inactive
same,outcome,[11],inactive
same,outcome,[17],inactive
same,outcome,[12],inactive
same,AC50,[13],6.71 µM (active)
same,AC50,[14],0.882 µM (active)
same,outcome,[15],inactive
same,outcome,[16],inactive
CC1(C)CCC(=Cc2ccc(Cl)cc2)C1(O)Cn1cncn1 (centres undefined),outcome,[19],inactive
same,outcome,[3],inactive
same,outcome,[18],inactive
same,outcome,[4],inactive
same,outcome,[6],inactive
same,outcome,[7],inactive
same,outcome,[8],inactive
same,outcome,[9],inactive
same,outcome,[10],inactive
same,outcome,[11],inactive
same,outcome,[17],inactive
same,AC50,[13],3.91 µM (active)
same,AC50,[14],13.3 µM (active)
same,outcome,[15],inactive
same,outcome,[16],inactive
N#CN=C1SCCN1Cc1ccc(Cl)nc1,outcome,[2],inactive
same,outcome,[3],inactive
same,outcome,[18],inactive
same,outcome,[4],inactive
same,outcome,[5],inactive
same,outcome,[7],inactive
same,outcome,[8],inactive
same,outcome,[9],inactive
same,outcome,[10],inactive
same,outcome,[11],inactive
same,outcome,[12],inactive
same,AC50,[13],50 µM (active)
same,outcome,[14],inactive
same,outcome,[15],inactive
same,outcome,[16],inactive
